Each structure is given as a SMILES string. A number with no mark means an inactive call. Records with an inconclusive call do not appear. Calls of active or inactive are those of the source. Unless noted, the call rests on the fitted dose curve; in most records, active means well fitted curve in the direction sought with a large enough effect in the repeat runs; inconclusive means weak or mixed curves; inactive means no such curve, though single readings can be large; an effect the other way counts as inactive or inconclusive.

Assay [1] has as its target Thyrotropin receptor (Homo sapiens) (UniProt P16473). As to the kind of experiment: qHTS assay to identify small molecule agonists of the thyroid stimulating hormone receptor (TSHR) signaling pathway (AID 1224843; calls by dose curve; further: nearly all actives have a fitted effect of over 45% in size). In short, it runs like this:
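TSHR-expressing HEK293 cells (800 per well) were exposed to compounds for 30 min at room temperature. cAMP was then detected by HTRF competition with cAMP-d2 and anti-cAMP cryptate, read after 1 h at room temperature. Fifteen concentrations, triplicate.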
In general terms: In qHTS, concentration-response curves come from the screen itself.

Assay [2] is described as follows: qHTS assay to identify small molecule agonists of the hypoxia (HIF-1) signaling pathway - cell viability counter screen (AID 1224844; calls by dose curve; further: nearly all actives have a fitted effect of over 50% in size). In short, it runs like this: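 HRE-bla ME-180 cells, 2,000/well in 0.5% dialyzed FBS medium, treated 17 h at 37C with compounds. Viability read in the same wells as the bla reporter, by CellTiter-Glo luminescence after 30 min at room temperature.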

A short description of assay [3]: qHTS assay to identify small molecule agonists of H2AX (AID 1224845; active means well fitted activation curve with a large enough effect in the signal ratio in the repeat runs, not every such curve was filed as active; the % refers to the signal ratio). The procedure, abridged:
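Wild-type CHO-K1 cells plated overnight, then exposed 3 hr at 37C to compounds at 15 concentrations (0.76% DMSO). Lysed, then HTRF anti-pH2AX(S139)-cryptate/anti-H2AX-d2 detection after 24 hr at room temperature; emissions 665 and 620 nm.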

Assay [4] in a line: qHTS assay to identify small molecule agonists of H2AX - cell viability counter screen (AID 1224847; calls by dose curve; further: top concentration of the series differs between compounds; nearly all actives have a fitted effect of over 30% in size). The procedure, abridged: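 Compounds tested at 15 concentrations were incubated 3 hr at 37C with wild-type CHO-K1 cells; cellular ATP-based luminescence (CellTiter-Glo) indicated viability.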
Assay [5] in a line: qHTS assay to identify small molecule antagonists of the estrogen related receptor (ERR) signaling pathway from Tox21 library (AID 1224848). Further: nearly all actives have a fitted effect of over 50% in size. The procedure, abridged: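 Cells: ERR line, 2,000/well; 6 h preincubation 37 C/5% CO2. Cpd in DMSO via pin tool; 18 h, 37 C. ONE-Glo, 30 min RT, luminescence.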
Assay [6] in a line: qHTS assay to identify small molecule agonists of the estrogen related receptor (ERR) signaling pathway from Tox21 library (AID 1224849; calls by dose curve; further: nearly all actives have a fitted effect of over 15% in size). The note with it: ERR reporter cell line, ONE-Glo luciferase, 18 h; at 92.4 µM (top of the series) unless noted. The procedure, abridged: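 ERR reporter cells (NTP line) pre-incubated 6 hours at 37 C, then exposed to compounds for 18 hours at 37 C. ONE-Glo luciferase luminescence was read after 30 minutes at room temperature.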

A short description of assay [7]: qHTS RealTime-Glo MT Cell Viability Assay in HepG2 cells - 24 hour (AID 1224867). Further: nearly all actives have a fitted effect of over 50% in size. In short, it runs like this: (§1)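 Tox21 10K library screened in qHTS format on HepG2 cells carrying RealTime-Glo reagents. Compounds were added after a 5 h preincubation, and the luminescent signal from continuous culture was measured repeatedly during 40 h treatment.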
The nature of assay [8]: A CellTox Green Cytotoxicity Assay to monitor cytotoxicity in HEK293 cells - 0 hour (AID 1224869). Further: nearly all actives have a fitted effect of over 50% in size. The procedure, abridged: (§2)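 HEK293 cells, 600/well, were preincubated 5 hours and then exposed to compounds at 37 C for up to 40 hours. A cell-impermeant cyanine dye staining dead-cell DNA was read by fluorescence at 0, 8, 16, 24, 32 and 40 h time points.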
Assay [9] in a line: qHTS RealTime-Glo MT Cell Viability Assay in HepG2 cells - 40 hour (AID 1224870). Further: nearly all actives have a fitted effect of over 50% in size. The procedure, abridged:
(§3)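 HepG2 cells mixed with RealTime-Glo MT reagents (NanoLuc plus cell-permeant prosubstrate) were seeded at 600 cells/well, incubated 5 h at 37 C/5% CO2, then pinned with compounds in DMSO; nonlytic luminescence tracked viability during 40 h treatment.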

Assay [10] is described as follows: A CellTox Green Cytotoxicity Assay to monitor cytotoxicity in HEK293 cells - 40 hour (AID 1224871). Further: nearly all actives have a fitted effect of over 45% in size. Further: potency means the concentration at half of the fitted maximal effect. The procedure, abridged: as §2
The nature of assay [11]: qHTS RealTime-Glo MT Cell Viability Assay in HepG2 cells - 8 hour (AID 1224873). Further: nearly all actives have a fitted effect of over 55% in size. In short, it runs like this:
as §3

A short description of assay [12]: A CellTox Green Cytotoxicity Assay to monitor cytotoxicity in HEK293 cells - 24 hour (AID 1224875). Further: nearly all actives have a fitted effect of over 45% in size. Further: potency means the concentration at half of the fitted maximal effect. In short, it runs like this:
as §2

A short description of assay [13]: A CellTox Green Cytotoxicity Assay to monitor cytotoxicity in HepG2 cells - 16 hour (AID 1224876). Further: nearly all actives have a fitted effect of over 45% in size. Further: potency means the concentration at half of the fitted maximal effect. In short, it runs like this: (§4)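 HepG2 cells, 600/well, preincubated 5 h with CellTox Green dye, then exposed to Tox21 compounds in DMSO at 37 C for up to 40 h. Dead-cell DNA fluorescence read at the indicated time point.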
A short description of assay [14]: qHTS RealTime-Glo MT Cell Viability Assay in HepG2 cells - 32 hour (AID 1224877). Further: nearly all actives have a fitted effect of over 55% in size. In short, it runs like this: as §1
Assay [15] in a line: A CellTox Green Cytotoxicity Assay to monitor cytotoxicity in HepG2 cells - 24 hour (AID 1224878). Further: nearly all actives have a fitted effect of over 45% in size. Further: potency means the concentration at half of the fitted maximal effect. In short, it runs like this: as §4
The nature of assay [16]: qHTS RealTime-Glo MT Cell Viability Assay in HEK293 cells - 32 hour (AID 1224868). In short, it runs like this:
(§5)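 Luminescence generated by NanoLuc from substrate produced by living HEK293 cells served as the viability signal. Each value reflects the reading at its stated time point during continuous 40 h compound exposure at 37 C.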

Assay [17] in a line: A CellTox Green Cytotoxicity Assay to monitor cytotoxicity in HepG2 cells - 40 hour (AID 1224879). Further: nearly all actives have a fitted effect of over 40% in size. Further: potency means the concentration at half of the fitted maximal effect. The procedure, abridged: as §4
A short description of assay [18]: qHTS RealTime-Glo MT Cell Viability Assay in HEK293 cells - 16 hour (AID 1224872). The procedure, abridged: as §5
A short description of assay [19]: qHTS RealTime-Glo MT Cell Viability Assay in HEK293 cells - 40 hour (AID 1224874). Further: nearly all actives have a fitted effect of over 50% in size. As to conditions: RealTime-Glo luminescence; max response: active compounds read low. The procedure, abridged: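 600 cells/well were plated with the nonlytic NanoLuc/prosubstrate reagent, pre-incubated 5 h, then given 23 nL of compound in DMSO. Incubation at 37 C for 40 h, with luminescence from viable-cell-reduced substrate read repeatedly from 0 h.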
On the % scale 0 is the no-effect control and ±100 the full control effect.

Thyrotropin receptor (Homo sapiens), sequence (P16473 whole entry, looked up): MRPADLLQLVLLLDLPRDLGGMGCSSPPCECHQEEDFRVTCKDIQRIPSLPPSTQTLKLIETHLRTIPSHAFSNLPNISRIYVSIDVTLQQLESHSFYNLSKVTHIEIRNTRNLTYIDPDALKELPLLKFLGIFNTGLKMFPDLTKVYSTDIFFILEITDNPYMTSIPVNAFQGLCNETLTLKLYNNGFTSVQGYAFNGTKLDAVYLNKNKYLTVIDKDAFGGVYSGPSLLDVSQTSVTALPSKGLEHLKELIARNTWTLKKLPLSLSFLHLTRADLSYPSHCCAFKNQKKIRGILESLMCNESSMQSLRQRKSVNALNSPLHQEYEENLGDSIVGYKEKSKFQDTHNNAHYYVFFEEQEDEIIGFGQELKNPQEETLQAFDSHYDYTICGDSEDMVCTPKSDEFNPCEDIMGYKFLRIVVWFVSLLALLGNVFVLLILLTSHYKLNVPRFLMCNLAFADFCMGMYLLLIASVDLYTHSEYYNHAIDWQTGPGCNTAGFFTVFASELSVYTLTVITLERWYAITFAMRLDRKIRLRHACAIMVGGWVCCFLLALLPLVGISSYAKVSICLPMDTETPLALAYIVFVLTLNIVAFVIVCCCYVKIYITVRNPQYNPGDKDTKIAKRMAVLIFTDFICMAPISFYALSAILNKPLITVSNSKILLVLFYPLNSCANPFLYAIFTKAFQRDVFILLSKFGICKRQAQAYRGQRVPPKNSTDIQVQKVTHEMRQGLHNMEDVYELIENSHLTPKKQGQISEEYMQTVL

As to `CCC(=O)c1ccc(Cl)cc1`, the Potency entry in assay [1], in [2], in assay [4], in [5], in assay [7] and in [9] was “inactive” in each case. Besides, the Potency result in [10], in assay [12], in assay [13], in assay [14] and in [15] was “inactive” in each case. The result in assay [3], in [8] and in [11] was inactive. Moreover, the activity change, positive = activation in assay [6] was 6.34%.
Consider `Oc1ccc2c3c1O[C@H]1[C@@H](O)C=C[C@H]4[C@@H](C2)NCC[C@@]341`, for which the Potency entry in assay [1], in assay [2], in [4], in [7], in assay [16] and in [9] was “inactive” each time. For the same molecule, the Potency entry in assay [10], in [12], in assay [13], in assay [14], in [15] and in [17] was “inactive” throughout. The outcome in [3], in [8] and in assay [11] was inactive. Moreover, the activity change, positive = activation in assay [6] was -18.1%.
For `CN(C)C(=O)Oc1cc(OC(=O)N(C)C)cc(C(O)CNC(C)(C)C)c1` (stereo not given), the Potency entry in assay [1], in [2], in assay [4], in [5], in assay [7] and in [16] was “inactive” each time. In addition, the Potency result in assay [9], in [10], in assay [18], in assay [12], in [13] and in [14] was “inactive” in each case. The Potency result in [15] and in assay [17] was “inactive” throughout. The result in [3], in assay [8] and in assay [11] was inactive. Besides, the activity change, positive = activation in assay [6] is 0.805% [at 42.5 µM]. For the same molecule, the max response in assay [19] was -1.56%.
As for `CCCN1CCC[C@@H]2Cc3nc(N)ncc3C[C@H]21`, the Potency result in assay [1], in [2], in [4], in assay [5], in assay [7] and in assay [16] was “inactive” each time. In addition, the Potency result in assay [9], in assay [18] and in [14] was “inactive” in each case. For the same molecule, the molecule was classed as inactive in assay [3] and in assay [11]. Further, the activity change, positive = activation in [6] is 3.55% [at 42.5 µM]. Moreover, the Potency is 16.9 µM (active) in assay [10]; 16.9 µM (active) in [12]; 21.3 µM (active) in assay [13]; 21.3 µM (active) in assay [15]; 21.3 µM (active) in assay [17]. For the same molecule, the max response in [19] was 3.64%.
As for `O=P(O)(O)c1ccccc1`, the Potency entry in assay [1], in [2], in assay [4], in [7], in [16] and in [9] was “inactive” throughout. The Potency entry in [10], in [18], in assay [12], in assay [13], in [14] and in [15] was “inactive” each time. The molecule was called inactive in [3], in assay [8] and in [11]. Further, the max response in [19] is 9.41%.
Regarding `CCCCS(=O)(=O)Cl`, the Potency entry in assay [1], in assay [2], in assay [4], in assay [5], in assay [7] and in assay [16] was “inactive” throughout. The Potency result in [9], in assay [10], in assay [18], in assay [12], in [13] and in assay [14] was “inactive” throughout. For the same molecule, the Potency result in assay [15] and in assay [17] was “inactive” in each case. Moreover, the molecule was called inactive in [3], in [8] and in assay [11]. For the same molecule, the activity change, positive = activation in assay [6] was -4.82%.
On to `CCOC(=O)NC(C)(C)Cc1ccc(Cl)cc1`, for which the Potency result in assay [1], in assay [2], in [4], in [7], in [16] and in assay [9] was “inactive” throughout. The Potency result in [18], in assay [13], in assay [14], in [15] and in assay [17] was “inactive” each time. The molecule was called inactive in assay [3], in assay [8] and in assay [11]. For the same molecule, the max response in assay [19] is 0.66%.
For the molecule `CCC(CC)(CNC(=O)CCCO)c1cccc(OC)c1`, the Potency entry in assay [1], in assay [2], in assay [4], in assay [5], in assay [7] and in assay [16] was “inactive” each time. The Potency entry in assay [9], in [10], in assay [12], in assay [13], in assay [14] and in [15] was “inactive” in each case. Also, the Potency entry in assay [17] is “inactive”. Also, the call in assay [3], in [8] and in assay [11] was inactive. For the same molecule, in assay [6], the activity change, positive = activation was 4.37% [at 42.5 µM]. In assay [19], the max response is 4.41%.
As to `N#CN=C1SCCN1Cc1ccc(Cl)nc1`, the Potency result in [1], in assay [2], in assay [4], in [5], in [7] and in [16] was “inactive” each time. In addition, the Potency entry in assay [9], in assay [10], in assay [18], in [12], in assay [13] and in assay [14] was “inactive” in each case. Moreover, the Potency result in [15] and in [17] was “inactive” throughout. In addition, the outcome in assay [3], in [8] and in assay [11] was inactive. The activity change, positive = activation in [6] was 7.53%.
With `CCC(=O)OC1(c2ccccc2)CCN(C)CC1`, the Potency result in assay [1], in [2], in assay [4], in assay [7], in [16] and in assay [9] was “inactive” each time. The Potency entry in [10], in assay [12], in [13], in assay [14], in [15] and in [17] was “inactive” throughout. Besides, the molecule was called inactive in [3], in [8] and in [11]. Moreover, in assay [19], the max response was -7.76%.
As to `CN1COCN(Cc2cnc(Cl)s2)/C1=N\[N+](=O)[O-]`, the Potency result in assay [1], in [2], in assay [4], in assay [7], in [16] and in [9] was “inactive” each time. The Potency entry in assay [10], in [18], in assay [12], in assay [13], in assay [14] and in assay [15] was “inactive” each time. For the same molecule, the Potency result in assay [17] is “inactive”. The outcome in assay [3], in assay [8] and in [11] was inactive.
`CCCCCCC1CCOC1=O` (stereo not given): the Potency result in [1], in assay [2], in assay [4], in [5], in assay [7] and in [16] was “inactive” in each case. Besides, the Potency entry in [9], in assay [10], in assay [18], in assay [12], in assay [13] and in assay [14] was “inactive” throughout. In addition, the Potency result in assay [15] and in assay [17] was “inactive” in each case. The result in assay [3], in assay [8] and in assay [11] was inactive. Further, the activity change, positive = activation in assay [6] was 0.0938%.
Turning to `N[C@@H]1C[C@H]1c1ccccc1`, the Potency result in [1], in assay [2], in assay [4], in assay [7], in assay [16] and in [9] was “inactive” each time. Further, the Potency result in [10], in [18], in [12], in [13], in assay [14] and in [15] was “inactive” throughout. Moreover, the Potency entry in [17] was “inactive”. Further, the outcome in [3], in [8] and in [11] was inactive. Moreover, the max response in assay [19] is 1.46%.
